# Assay results from publication PMC11006913.
# How the values were obtained:
# Test in all cases: PBM; 200 nM protein, PBS
# Settings in all cases: dsDNA, one strand shown
# [1] = target: HOXA4 (Homo sapiens, UniProt Q00056 201-287, W262R)
# [2] = target: ALX4 (Homo sapiens, UniProt Q9H161 200-286)
# [3] = target: PRRX1 (Homo sapiens, UniProt P54821 80-166, F113S)
# [4] = target: ALX4 (Homo sapiens, UniProt Q9H161 200-286, Q225E)
# [5] = target: HOXA2 (Homo sapiens, UniProt O43364 129-215, R185T)
# [6] = target: HOXA4 (Homo sapiens, UniProt Q00056 201-287, R217L)
# [7] = target: MSX2 (Homo sapiens, UniProt P35548 130-214, R199I)
# [8] = target: HOXA4 (Homo sapiens, UniProt Q00056 201-287)
# [9] = target: MSX2 (Homo sapiens, UniProt P35548 130-214)
# [10] = target: VAX1 (Homo sapiens, UniProt Q5SQQ9 86-172)
# [11] = target: MSX2 (Homo sapiens, UniProt P35548 130-214, F161Y)
# [12] = target: VAX1 (Homo sapiens, UniProt Q5SQQ9 86-172, T142I)
# [13] = target: HOXA4 (Homo sapiens, UniProt Q00056 201-287, W262F)
# [14] = target: PRRX1 (Homo sapiens, UniProt P54821 80-166)
# [15] = target: VAX1 (Homo sapiens, UniProt Q5SQQ9 86-172, K157R)
# [16] = target: T1, VENTX (Homo sapiens, UniProt O95231 78-163, R121Q)
# T1 sequence: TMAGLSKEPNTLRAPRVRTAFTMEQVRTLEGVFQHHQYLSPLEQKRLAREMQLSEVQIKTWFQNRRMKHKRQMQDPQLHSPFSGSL
# [17] = target: HOXA7 (Homo sapiens, UniProt P31268 116-202)
# [18] = target: HOXB6 (Homo sapiens, UniProt P17509 132-218, K202E)
# [19] = target: HOXA7 (Homo sapiens, UniProt P31268 116-202, W177C)
# [20] = target: HOXB6 (Homo sapiens, UniProt P17509 132-218)
# Chain of HOXB6 (Homo sapiens, UniProt P17509 132-218) (P17509 132-218): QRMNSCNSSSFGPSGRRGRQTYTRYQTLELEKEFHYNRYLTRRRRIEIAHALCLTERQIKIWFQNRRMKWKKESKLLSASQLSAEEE
# Chain of HOXA4 (Homo sapiens, UniProt Q00056 201-287) (Q00056 201-287): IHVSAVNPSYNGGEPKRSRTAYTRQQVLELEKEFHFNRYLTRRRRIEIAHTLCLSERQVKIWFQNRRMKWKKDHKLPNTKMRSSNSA
# Chain of PRRX1 (Homo sapiens, UniProt P54821 80-166, F113S) (P54821 80-166 F113S): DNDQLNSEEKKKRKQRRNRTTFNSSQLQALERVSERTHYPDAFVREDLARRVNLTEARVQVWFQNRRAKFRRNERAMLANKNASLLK
# Chain of VAX1 (Homo sapiens, UniProt Q5SQQ9 86-172) (Q5SQQ9 86-172): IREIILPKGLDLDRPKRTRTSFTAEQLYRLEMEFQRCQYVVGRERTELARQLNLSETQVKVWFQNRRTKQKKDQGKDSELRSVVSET
# Chain of HOXA4 (Homo sapiens, UniProt Q00056 201-287, W262F) (Q00056 201-287 W262F): as the sequence (Q00056 201-287) above, with W62F counted along it
# Chain of VAX1 (Homo sapiens, UniProt Q5SQQ9 86-172, T142I) (Q5SQQ9 86-172 T142I): as the sequence (Q5SQQ9 86-172) above, with T57I counted along it
# Chain of HOXB6 (Homo sapiens, UniProt P17509 132-218, K202E) (P17509 132-218 K202E): as the sequence (P17509 132-218) above, with K71E counted along it
# Chain of PRRX1 (Homo sapiens, UniProt P54821 80-166) (P54821 80-166): as the sequence (P54821 80-166 F113S) above, with S34F counted along it
# Chain of HOXA4 (Homo sapiens, UniProt Q00056 201-287, R217L) (Q00056 201-287 R217L): as the sequence (Q00056 201-287) above, with R17L counted along it
# Chain of ALX4 (Homo sapiens, UniProt Q9H161 200-286, Q225E) (Q9H161 200-286 Q225E): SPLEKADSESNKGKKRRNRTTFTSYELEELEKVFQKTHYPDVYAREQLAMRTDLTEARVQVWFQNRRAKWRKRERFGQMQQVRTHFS
# Chain of VAX1 (Homo sapiens, UniProt Q5SQQ9 86-172, K157R) (Q5SQQ9 86-172 K157R): as the sequence (Q5SQQ9 86-172) above, with K72R counted along it
# Chain of HOXA7 (Homo sapiens, UniProt P31268 116-202, W177C) (P31268 116-202 W177C): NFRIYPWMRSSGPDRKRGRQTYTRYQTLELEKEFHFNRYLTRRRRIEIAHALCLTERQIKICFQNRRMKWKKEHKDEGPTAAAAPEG
# Chain of HOXA2 (O43364 129-215 R185T): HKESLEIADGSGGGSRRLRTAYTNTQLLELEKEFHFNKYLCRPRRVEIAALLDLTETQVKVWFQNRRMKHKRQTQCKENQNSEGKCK
# Chain of MSX2 (Homo sapiens, UniProt P35548 130-214) (P35548 130-214): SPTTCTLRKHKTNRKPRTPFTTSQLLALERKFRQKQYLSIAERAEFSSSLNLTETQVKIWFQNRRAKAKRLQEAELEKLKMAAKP
# Chain of HOXA7 (Homo sapiens, UniProt P31268 116-202) (P31268 116-202): as the sequence (P31268 116-202 W177C) above, with C62W counted along it
# Chain of HOXA4 (Homo sapiens, UniProt Q00056 201-287, W262R) (Q00056 201-287 W262R): as the sequence (Q00056 201-287) above, with W62R counted along it
# Chain of MSX2 (Homo sapiens, UniProt P35548 130-214, R199I) (P35548 130-214 R199I): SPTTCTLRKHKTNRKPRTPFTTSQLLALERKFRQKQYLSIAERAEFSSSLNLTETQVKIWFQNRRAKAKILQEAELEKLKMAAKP
# Chain of ALX4 (Homo sapiens, UniProt Q9H161 200-286) (Q9H161 200-286): as the sequence (Q9H161 200-286 Q225E) above, with E26Q counted along it
# Chain of MSX2 (Homo sapiens, UniProt P35548 130-214, F161Y) (P35548 130-214 F161Y): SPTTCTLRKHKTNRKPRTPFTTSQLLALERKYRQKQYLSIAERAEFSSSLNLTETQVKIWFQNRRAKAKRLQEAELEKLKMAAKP
Sequence,binding signal [1],binding signal [2],binding signal [3],binding signal [4],binding signal [5],binding signal [6],binding signal [7],binding signal [8],binding signal [9],binding signal [10],binding signal [11],binding signal [12],binding signal [13],binding signal [14],binding signal [15],binding signal [16],binding signal [17],binding signal [18],binding signal [19],binding signal [20]
CTCAATTA,"10.4 upbm affinity estimate (log intensity, higher = more binding, comparable within an allelic series)","13.9 upbm affinity estimate (log intensity, higher = more binding, comparable within an allelic series)","11.2 upbm affinity estimate (log intensity, higher = more binding, comparable within an allelic series)","13.1 upbm affinity estimate (log intensity, higher = more binding, comparable within an allelic series)","12.6 upbm affinity estimate (log intensity, higher = more binding, comparable within an allelic series)","12 upbm affinity estimate (log intensity, higher = more binding, comparable within an allelic series)","12.7 upbm affinity estimate (log intensity, higher = more binding, comparable within an allelic series)","13.6 upbm affinity estimate (log intensity, higher = more binding, comparable within an allelic series)","13.9 upbm affinity estimate (log intensity, higher = more binding, comparable within an allelic series)","12.9 upbm affinity estimate (log intensity, higher = more binding, comparable within an allelic series)","13.5 upbm affinity estimate (log intensity, higher = more binding, comparable within an allelic series)","12.8 upbm affinity estimate (log intensity, higher = more binding, comparable within an allelic series)","11.4 upbm affinity estimate (log intensity, higher = more binding, comparable within an allelic series)","13.4 upbm affinity estimate (log intensity, higher = more binding, comparable within an allelic series)","12.9 upbm affinity estimate (log intensity, higher = more binding, comparable within an allelic series)",,,,,
CTAATTAG,"10.8 upbm affinity estimate (log intensity, higher = more binding, comparable within an allelic series)","14.7 upbm affinity estimate (log intensity, higher = more binding, comparable within an allelic series)","12 upbm affinity estimate (log intensity, higher = more binding, comparable within an allelic series)","14.6 upbm affinity estimate (log intensity, higher = more binding, comparable within an allelic series)","14.2 upbm affinity estimate (log intensity, higher = more binding, comparable within an allelic series)","12.6 upbm affinity estimate (log intensity, higher = more binding, comparable within an allelic series)","13.6 upbm affinity estimate (log intensity, higher = more binding, comparable within an allelic series)","14.2 upbm affinity estimate (log intensity, higher = more binding, comparable within an allelic series)","14.2 upbm affinity estimate (log intensity, higher = more binding, comparable within an allelic series)","14.1 upbm affinity estimate (log intensity, higher = more binding, comparable within an allelic series)","13.9 upbm affinity estimate (log intensity, higher = more binding, comparable within an allelic series)","14.1 upbm affinity estimate (log intensity, higher = more binding, comparable within an allelic series)","12.6 upbm affinity estimate (log intensity, higher = more binding, comparable within an allelic series)","13.7 upbm affinity estimate (log intensity, higher = more binding, comparable within an allelic series)","14.3 upbm affinity estimate (log intensity, higher = more binding, comparable within an allelic series)","13 upbm affinity estimate (log intensity, higher = more binding, comparable within an allelic series)","11.9 upbm affinity estimate (log intensity, higher = more binding, comparable within an allelic series)","10.2 upbm affinity estimate (log intensity, higher = more binding, comparable within an allelic series)","8.87 upbm affinity estimate (log intensity, higher = more binding, comparable within an allelic series)","12.2 upbm affinity estimate (log intensity, higher = more binding, comparable within an allelic series)"
TAATTAGA,"10.8 upbm affinity estimate (log intensity, higher = more binding, comparable within an allelic series)","14.5 upbm affinity estimate (log intensity, higher = more binding, comparable within an allelic series)","11.9 upbm affinity estimate (log intensity, higher = more binding, comparable within an allelic series)","14.2 upbm affinity estimate (log intensity, higher = more binding, comparable within an allelic series)","13.9 upbm affinity estimate (log intensity, higher = more binding, comparable within an allelic series)","12.5 upbm affinity estimate (log intensity, higher = more binding, comparable within an allelic series)","13.2 upbm affinity estimate (log intensity, higher = more binding, comparable within an allelic series)","14.1 upbm affinity estimate (log intensity, higher = more binding, comparable within an allelic series)","14.1 upbm affinity estimate (log intensity, higher = more binding, comparable within an allelic series)","13.8 upbm affinity estimate (log intensity, higher = more binding, comparable within an allelic series)","13.7 upbm affinity estimate (log intensity, higher = more binding, comparable within an allelic series)","13.7 upbm affinity estimate (log intensity, higher = more binding, comparable within an allelic series)","12.1 upbm affinity estimate (log intensity, higher = more binding, comparable within an allelic series)","13.6 upbm affinity estimate (log intensity, higher = more binding, comparable within an allelic series)","13.9 upbm affinity estimate (log intensity, higher = more binding, comparable within an allelic series)","12.5 upbm affinity estimate (log intensity, higher = more binding, comparable within an allelic series)","11.5 upbm affinity estimate (log intensity, higher = more binding, comparable within an allelic series)","10 upbm affinity estimate (log intensity, higher = more binding, comparable within an allelic series)","8.87 upbm affinity estimate (log intensity, higher = more binding, comparable within an allelic series)","12 upbm affinity estimate (log intensity, higher = more binding, comparable within an allelic series)"
CTAATTGA,"10.5 upbm affinity estimate (log intensity, higher = more binding, comparable within an allelic series)","14.1 upbm affinity estimate (log intensity, higher = more binding, comparable within an allelic series)","11.1 upbm affinity estimate (log intensity, higher = more binding, comparable within an allelic series)","13.5 upbm affinity estimate (log intensity, higher = more binding, comparable within an allelic series)","13.3 upbm affinity estimate (log intensity, higher = more binding, comparable within an allelic series)","12 upbm affinity estimate (log intensity, higher = more binding, comparable within an allelic series)","12.8 upbm affinity estimate (log intensity, higher = more binding, comparable within an allelic series)","13.9 upbm affinity estimate (log intensity, higher = more binding, comparable within an allelic series)","13.9 upbm affinity estimate (log intensity, higher = more binding, comparable within an allelic series)","13.5 upbm affinity estimate (log intensity, higher = more binding, comparable within an allelic series)","13.5 upbm affinity estimate (log intensity, higher = more binding, comparable within an allelic series)","13.2 upbm affinity estimate (log intensity, higher = more binding, comparable within an allelic series)","11.4 upbm affinity estimate (log intensity, higher = more binding, comparable within an allelic series)","13.5 upbm affinity estimate (log intensity, higher = more binding, comparable within an allelic series)","13.4 upbm affinity estimate (log intensity, higher = more binding, comparable within an allelic series)","12.1 upbm affinity estimate (log intensity, higher = more binding, comparable within an allelic series)",,,,
CCTAATTA,"10.7 upbm affinity estimate (log intensity, higher = more binding, comparable within an allelic series)","14.5 upbm affinity estimate (log intensity, higher = more binding, comparable within an allelic series)","11.6 upbm affinity estimate (log intensity, higher = more binding, comparable within an allelic series)","14.1 upbm affinity estimate (log intensity, higher = more binding, comparable within an allelic series)","14 upbm affinity estimate (log intensity, higher = more binding, comparable within an allelic series)","12.6 upbm affinity estimate (log intensity, higher = more binding, comparable within an allelic series)","13.2 upbm affinity estimate (log intensity, higher = more binding, comparable within an allelic series)","14.2 upbm affinity estimate (log intensity, higher = more binding, comparable within an allelic series)","14.1 upbm affinity estimate (log intensity, higher = more binding, comparable within an allelic series)","13.8 upbm affinity estimate (log intensity, higher = more binding, comparable within an allelic series)","13.7 upbm affinity estimate (log intensity, higher = more binding, comparable within an allelic series)","13.9 upbm affinity estimate (log intensity, higher = more binding, comparable within an allelic series)","12.3 upbm affinity estimate (log intensity, higher = more binding, comparable within an allelic series)","13.6 upbm affinity estimate (log intensity, higher = more binding, comparable within an allelic series)","14.1 upbm affinity estimate (log intensity, higher = more binding, comparable within an allelic series)","12.6 upbm affinity estimate (log intensity, higher = more binding, comparable within an allelic series)","11.8 upbm affinity estimate (log intensity, higher = more binding, comparable within an allelic series)","10 upbm affinity estimate (log intensity, higher = more binding, comparable within an allelic series)","8.85 upbm affinity estimate (log intensity, higher = more binding, comparable within an allelic series)","12.1 upbm affinity estimate (log intensity, higher = more binding, comparable within an allelic series)"
TAATTGCA,,,,,"12.7 upbm affinity estimate (log intensity, higher = more binding, comparable within an allelic series)","11.9 upbm affinity estimate (log intensity, higher = more binding, comparable within an allelic series)","13 upbm affinity estimate (log intensity, higher = more binding, comparable within an allelic series)",,"13.9 upbm affinity estimate (log intensity, higher = more binding, comparable within an allelic series)",,"13.6 upbm affinity estimate (log intensity, higher = more binding, comparable within an allelic series)","12.5 upbm affinity estimate (log intensity, higher = more binding, comparable within an allelic series)",,,"12.4 upbm affinity estimate (log intensity, higher = more binding, comparable within an allelic series)","11.8 upbm affinity estimate (log intensity, higher = more binding, comparable within an allelic series)","11.6 upbm affinity estimate (log intensity, higher = more binding, comparable within an allelic series)","10 upbm affinity estimate (log intensity, higher = more binding, comparable within an allelic series)","8.79 upbm affinity estimate (log intensity, higher = more binding, comparable within an allelic series)","12.1 upbm affinity estimate (log intensity, higher = more binding, comparable within an allelic series)"
CCCCGGCG,"9.68 upbm affinity estimate (log intensity, higher = more binding, comparable within an allelic series)",,,,,"9.73 upbm affinity estimate (log intensity, higher = more binding, comparable within an allelic series)",,"9.89 upbm affinity estimate (log intensity, higher = more binding, comparable within an allelic series)",,,,,"9.94 upbm affinity estimate (log intensity, higher = more binding, comparable within an allelic series)",,,,,"9.01 upbm affinity estimate (log intensity, higher = more binding, comparable within an allelic series)",,"9 upbm affinity estimate (log intensity, higher = more binding, comparable within an allelic series)"
AAATTAAT,"10.6 upbm affinity estimate (log intensity, higher = more binding, comparable within an allelic series)","14 upbm affinity estimate (log intensity, higher = more binding, comparable within an allelic series)","11.2 upbm affinity estimate (log intensity, higher = more binding, comparable within an allelic series)","13.3 upbm affinity estimate (log intensity, higher = more binding, comparable within an allelic series)",,"12.1 upbm affinity estimate (log intensity, higher = more binding, comparable within an allelic series)","12.2 upbm affinity estimate (log intensity, higher = more binding, comparable within an allelic series)","13.6 upbm affinity estimate (log intensity, higher = more binding, comparable within an allelic series)","13.4 upbm affinity estimate (log intensity, higher = more binding, comparable within an allelic series)","12.7 upbm affinity estimate (log intensity, higher = more binding, comparable within an allelic series)","13.1 upbm affinity estimate (log intensity, higher = more binding, comparable within an allelic series)","12.5 upbm affinity estimate (log intensity, higher = more binding, comparable within an allelic series)","11.5 upbm affinity estimate (log intensity, higher = more binding, comparable within an allelic series)","13.3 upbm affinity estimate (log intensity, higher = more binding, comparable within an allelic series)","12.4 upbm affinity estimate (log intensity, higher = more binding, comparable within an allelic series)",,"11.3 upbm affinity estimate (log intensity, higher = more binding, comparable within an allelic series)","10.1 upbm affinity estimate (log intensity, higher = more binding, comparable within an allelic series)","8.83 upbm affinity estimate (log intensity, higher = more binding, comparable within an allelic series)","11.8 upbm affinity estimate (log intensity, higher = more binding, comparable within an allelic series)"
AATTAACA,"10.8 upbm affinity estimate (log intensity, higher = more binding, comparable within an allelic series)","13.9 upbm affinity estimate (log intensity, higher = more binding, comparable within an allelic series)","11.2 upbm affinity estimate (log intensity, higher = more binding, comparable within an allelic series)","13.2 upbm affinity estimate (log intensity, higher = more binding, comparable within an allelic series)","12.6 upbm affinity estimate (log intensity, higher = more binding, comparable within an allelic series)","12.1 upbm affinity estimate (log intensity, higher = more binding, comparable within an allelic series)","12.4 upbm affinity estimate (log intensity, higher = more binding, comparable within an allelic series)","13.7 upbm affinity estimate (log intensity, higher = more binding, comparable within an allelic series)","13.6 upbm affinity estimate (log intensity, higher = more binding, comparable within an allelic series)","12.9 upbm affinity estimate (log intensity, higher = more binding, comparable within an allelic series)","13.2 upbm affinity estimate (log intensity, higher = more binding, comparable within an allelic series)","12.6 upbm affinity estimate (log intensity, higher = more binding, comparable within an allelic series)","11.7 upbm affinity estimate (log intensity, higher = more binding, comparable within an allelic series)","13.3 upbm affinity estimate (log intensity, higher = more binding, comparable within an allelic series)","12.8 upbm affinity estimate (log intensity, higher = more binding, comparable within an allelic series)","11.9 upbm affinity estimate (log intensity, higher = more binding, comparable within an allelic series)","11.3 upbm affinity estimate (log intensity, higher = more binding, comparable within an allelic series)","10 upbm affinity estimate (log intensity, higher = more binding, comparable within an allelic series)","8.91 upbm affinity estimate (log intensity, higher = more binding, comparable within an allelic series)","11.7 upbm affinity estimate (log intensity, higher = more binding, comparable within an allelic series)"
